± gives the standard deviation of the averaged measurements. Whole data set: some 25,000 sequences, median “ln(normalized median fluorescence intensity)” near 8.9, cut for the highest 2% near 10. The sample as a whole holds a higher share of the highest values than the screen did.
System: PfAP2-LT AP2 domain (GST-tagged)
Experiment: gcPBM binding intensity (ln(normalized median fluorescence intensity)); higher = stronger DNA binding
Procedure, shortened: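 Binding intensity is defined as the maximum Masliner-normalised natural-log median intensity across replicate spots for either probe orientation. It was measured on an Agilent 4 × 180k array of primer-extended double-stranded 36-bp intergenic genomic probes and negative controls, to which GST-tagged P. falciparum DNA-binding domains made in E. coli were applied for 1 h in 1× PBS with 1% milk, 0.2 mg/ml BSA, 0.5% salmon testes DNA and 0.03% Triton X-100. Detection was by Alexa488 anti-GST antibody and scanning at 488 nm.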

Sequence | gcPBM binding intensity (ln)
CATATAAATAAACACACACACACATATATATATATA [CACACA_site5309] | 10.06 ± 0.064
CTCCACAAACAAATCGCACACCCAACCCAACATATA [CACACA_site2650] | 9.68 ± 0.34
AGCACGCACAGACACACACACATATTTATATTTATA [CACACA_site6291] | 9.72 ± 0.39
AGGAGGAACAAACAAAACAATAAAAATTATAATAAA [GTGCAC_negctrl_site206] | 8.78 ± 0.64
AATTTATAAAAGAAGAGGACACATATAAATATAAAT [XGTACX_site59] | 8.78 ± 0.52
CGCACCCAAATATATACACACATATATATATATATA [CACACA_site1651] | 10.1 ± 0.16
ATAATATTGTGGTATACACACCTTACAAAAAGGTAC [CACACA_site5582] | 8.96 ± 0.42
CATAATAGTTATAAAATACACACCAGGCATGATAAA [CACACA_site329] | 9 ± 0.4
ATGCAATTATATAGTAGTACAAATTTATAAATATAC [XGTACX_site4869] | 8.94 ± 0.37
CATATACACGAACACACACACATATAAATAAATATA [CACACA_site6379] | 9.74 ± 0.29
CAAGGACAATTTACAAACATAATATATGTATATATA [TGCATGCA_negctrl_site5] | 8.66 ± 0.55
TAAACACCCATATAAACACACATACATACATACATA [CACACA_site5383] | 9.53 ± 0.4
AAAAAAAATATGAAAACACACATATATAAATAAATA [CACACA_site113] | 8.88 ± 0.46
GTGGAACGTATATTTTCACACACTCTCAAAAGTACA [CACACA_site8722] | 8.93 ± 0.47
ATAAGAAGAAGAAAAACACACATATGTAAATATATA [CACACA_site3138] | 9.09 ± 0.54
TTATATTATATATATATTATATATATGTATGCATAA [TGCATGCA_negctrl_site481] | 8.72 ± 0.2
TTGAAATATACGTAAGTAAATTTCATTTGGTTGTGT [XGTACX_negctrl_site600] | 8.77 ± 0.47
TATGAACACAGACACACACACAAAAAAAAAAAAAAA [CACACA_site7037] | 9.18 ± 0.56
TTATATTAAACAAACACACACATATAAATATAAATA [CACACA_site7174] | 9.23 ± 0.3

Sequence | gcPBM binding intensity (ln)
TTTTCTATATAACAACGTACATTTATTATATTATAA [XGTACX_site6148] | 8.49 ± 0.45
ACAAGGAATATATAAGATAATTTTAAATATAACACG [CACACA_negctrl_site1734] | 8.73 ± 0.51
AAAAAAAAAAAAAACACACATACATACATACATATA [CACACA_site4121] | 9.13 ± 0.38
CATATAAAAGGACACACACACACATATAAATATGTA [CACACA_site6568] | 9.88 ± 0.3
AAAAAATTCATATATACACACACGCACATATATATA [CACACA_site4226] | 9.53 ± 0.13
TTAATACCCAGACACACACACACAAAATAAAATACA [CACACA_site7968] | 10.1 ± 0.48
CAATCAAATAGACACACACACACCTAAACATAAAAG [CACACA_site7322] | 10.2 ± 0.4
TATGAATATCTATACACACACATATATATACTCACT [CACACA_site1597] | 9.39 ± 0.36
TTTAATTTGTTATACACACACAAAAAAAATTATAAA [CACACA_site3937] | 8.93 ± 0.46
AAGGATATAACATACACACACACACCCATATATATA [CACACA_site4142] | 10.08 ± 0.099
AGATAGATACATACACGTACATATATATATACACAT [XGTACX_site4755] | 9.18 ± 0.35
ACACATACTAAAATGTTGTGAAATATGATAATGTGA [CACACA_negctrl_site851] | 9.11 ± 0.47
GTATATATATACCATTGTACTTTCGTAAAAATATTT [XGTACX_site4846] | 8.8 ± 0.4
AAATAACAAATTTTTAAAATGTATATATATATATAT [TGCATGCA_negctrl_site219] | 9.51 ± 0.12
GTATGTATGTATGTATGTACGTATGTATGTATATAT [XGTACX_site3369] | 9.2 ± 0.36
AAAGGATATGGACACACACACACATATATATATATA [CACACA_site8686] | 10.5 ± 0.15
AAAAAAAACGCACATACACACACACCCATATATATA [CACACA_site9118] | 10.13 ± 0.028
CATATATACACATACACACACACACGGACACGCACA [CACACA_site6910] | 10.07 ± 0.085
TAAAAAAAAACATATACACACAAAAACGTACACATA [CACACA_site1354] | 9.31 ± 0.3

Sequence | gcPBM binding intensity (ln)
TTATCTCTACAAAGTGCACACACGTAAAAACATATA [CACACA_site3957] | 9.09 ± 0.35
ATCAAAAGAAAACACACACACATACATATATATATA [CACACA_site3795] | 10.1 ± 0.3
GTATAATTTTCGTATTCACACAAGAATATACTACAT [CACACA_site4877] | 8.91 ± 0.45
AAAAAAAAAAAACATACACACATACATACAGATATA [CACACA_site4681] | 9.32 ± 0.36
GAACAAACAAAGAAAGAACACACATACACAATATAC [CACACA_site8918] | 9.6 ± 0.38
AAAAAAAAAAAACACACACACATATATATATATATA [CACACA_site732] | 10.4 ± 0.19
TACGTAAAAATAGGACGTACTTATTTAGAAACCATA [XGTACX_site2498] | 8.72 ± 0.49
AATTTTTTATATGTCACACATTTATTATTATTATTA [CACACA_site4198] | 8.83 ± 0.48
CATACATACAAACACACACACACACCCATATATATA [CACACA_site2918] | 10.1 ± 0.31
AGGAACATTTACGCCCCACACACCTACCAACAAAAA [CACACA_site3827] | 9.59 ± 0.23
AGGCACGTGTTATATACACACATAATCAAATAAACT [CACACA_site7852] | 9.36 ± 0.38
CAAAAAAAATAAAACACACACACAAAAAAATAAAAA [CACACA_site466] | 9.84 ± 0.31
GGAAAAAAATATAAAAGTACTTTTTATTTATTTTAT [XGTACX_site7418] | 8.4 ± 0.51
TACGCTCCCAGACACACACACACACCGATATAATAT [CACACA_site8098] | 9.89 ± 0.23
ATGAACAAGGGGCACACACACATTATGACTAATTTA [CACACA_site3204] | 9.6 ± 0.45
TACAATCTTTCATTATGTACTTAACATTTTTTCTGT [XGTACX_site8752] | 8.85 ± 0.52
TATAAGCAAAAACACACACACATATATATATATATA [CACACA_site3804] | 10.2 ± 0.23
TATTAATTTTTATACGCATGTGTATAGTAATATATA [TGCATGCA_site1010] | 8.66 ± 0.37

Reference: the supplement of paper PMC11417369
